# Measurements from PubChem BioAssay (Tox21).
# Inconclusive results are not listed. Activity calls are given as the source filed them. The call rests on the fitted dose curve; in most records, active means well fitted cell-killing curve with a large enough effect in the repeat runs; inconclusive means weak or mixed curves; inactive means flat fitted curve, though single readings scatter.
# Assay: qHTS RealTime-Glo MT Cell Viability Assay in HepG2 cells - 32 hour (AID 1224877); further: nearly all actives have a fitted effect of over 55% in size
# Settings: RealTime-Glo luminescence; series mostly up to 76.8 µM
# Text: U.S. Tox21 Program National Center for Advancing Translational Sciences [NCATS] NIH Chemical Genomics Center [NCGC] U.S. Environmental Protection Agency [EPA] National Institutes of Environmental Health Sciences [NIEHS] National Toxicology Program [NTP] U.S. Food and Drug Administration [FDA] Tox21 Assay Overview: Measure of cell viability is critical in the cell-base assay. Analysis of cell viability is necessary for the characterization of cell responses to cytotoxic drugs and environmental stress. A RealTime-Glo MT Cell Viability Assay to monitor cell viability in real time of continues cell culture during 40 hours of compound treatment was used to screen Tox21 10K library compounds in HepG2 cells. The RealTime-Glo MT Cell Viability Assay is a nonlytic, homogeneous, bioluminescent method to measure cell viability in real time using a simple, plate-based method. The assay involves adding NanoLuc luciferase and a cell-permeant prosubstrate to cells in culture. Viable cells reduce the proprietary prosubstrate to generate a substrate for NanoLuc luciferase. This substrate diffuses from cells into the surrounding culture medium, where it is rapidly used by the NanoLuc Enzyme to produce a luminescent signal. The signal correlates with the number of viable cells, making the assay well suited for cytotoxicity studies.
# Tox21 Assay Protocol Summary: The mixture of HepG2 cell suspension and reagents were dispensed at 600cells/6 ul/well in 1536-well tissue culture treated black solid bottom plates using a Multidrop dispenser. After the assay plates were incubated at a 37 C/5% CO2 incubator for 5 hours, 23 nL of compounds dissolved in DMSO, positive and negative controls was transferred to the assay plate by a pintool work station. The plates were incubated at 37 C for 40 hours. The luminescence intensity were measured at 0h, 8h, 16h, 24h, 32h and 40h time points using ViewLux plate reader during compound treatment.
row,SMILES,outcome
1,CSc1nnc(C(C)(C)C)c(=O)n1N,inactive
2,Nc1nc(N)nc(NC2CC2)n1,inactive
3,Cc1cc(O)ccc1Cl,inactive
4,Cc1ccc(N=C=O)cc1N=C=O,inactive
5,Cl/C=C/Cl,inactive
6,COP(=S)(OC)Oc1ccc(SC)c(C)c1,inactive
7,O=C(O)C(Br)Br,inactive
8,Cl[C@H]1OCCO[C@@H]1Cl,inactive
9,Cc1cc(Cl)ccc1OC(C)C(=O)O (stereo not given),inactive
10,Nc1ccc([As](=O)(O)O)cc1,inactive
11,N#Cc1cccc(C#N)c1,inactive
12,Oc1ccc(Cl)cc1,inactive
13,CC12CC1(C)C(=O)N(c1cc(Cl)cc(Cl)c1)C2=O (stereo not given),inactive
14,COc1nc(NC(C)C)nc(NC(C)C)n1,inactive
15,CCOc1ccc(N)cc1,inactive
16,CC[N+](=O)[O-],inactive
17,ClCCOCCCl,inactive
18,C=CCN=C=S,inactive
19,CC(C)(C)C(=O)CCl,inactive
20,c1ccc2c(c1)CCCC2,inactive

row,SMILES,outcome
1,Oc1c(Br)cc(Br)cc1Br,inactive
2,O=[N+]([O-])c1ccc(Cl)cc1,inactive
3,O=C/C=C/c1ccccc1,inactive
4,CNC(=O)O/N=C/C(C)(C)S(C)(=O)=O,inactive
5,CC(=O)C1CCOC1=O (stereo not given),inactive
6,CN(C)C(=O)Nc1cccc(C(F)(F)F)c1,inactive
7,COC(=O)Nc1cccc(OC(=O)Nc2cccc(C)c2)c1,inactive
8,COP(=S)(OC)SCN1C(=O)c2ccccc2C1=O,inactive
9,O=[N+]([O-])c1cc([As](=O)(O)O)ccc1O,inactive
10,C[C@H]1C(=O)O[C@@H]2CCN3CC=C(COC(=O)[C@](C)(O)[C@]1(C)O)[C@H]23,inactive
11,CNC(=O)O/N=C/C(C)(C)S(C)=O (stereo not given),inactive
12,CCCOC(=O)c1ccccc1C(=O)OCCC,inactive
13,OCC(O)CCl (stereo not given),inactive
14,Sc1ccccc1,inactive
15,O=C(O)C1C(C(=O)O)C2(Cl)C(Cl)=C(Cl)C1(Cl)C2(Cl)Cl (stereo not given),inactive
16,CNC(=O)Oc1cccc2ccccc12,inactive
17,C/C=C/c1ccc2c(c1)OCO2,inactive
18,Cc1ccc(O)c(C)c1,inactive
19,CNC(=O)O/N=C/C(C)(C)SC,inactive
20,CN(C)C(=O)C(c1ccccc1)c1ccccc1,inactive
